“And” between values parts separate entries of the source, which are not always exact repeats. Equal values may be shown once. The campaign covered roughly 5,500 compounds. About 2,000 (36%) were called active. About 18% were inconclusive and are not listed. Cut-off read from the data, not from the text of the source: active = normalized growth mostly below about 0.91 (no sharp cut-off); inconclusive = no clear call, values can overlap the other calls; inactive = mostly above about 0.92. The list shows a part of the results.
Experiment: chemical genetic growth profiling, strain panel (AID 1159580);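 note: tested at 20 µM; growth read once vehicle control cultures reached saturation at 30 °C; 1 = growth at the plate median or of vehicle wells; lower values mean less growth of the strain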
Conditions: S. cerevisiae deletion strains, growth OD

Measured: normalized growth

C=C(C)c1cc2cc(C(C)=O)c(O)cc2o1
active: locus YBR229C, strain ROT2, hits give low values 0.91 | locus YDL185W, strain tfp1, hits give low values 0.895 | locus YDL192W, strain arf1, hits give low values 0.893 | locus YDR101C, strain arx1, hits give low values 0.873 | locus YDR195W, strain ref2 1.2 [resistant] | locus YDR392W, strain spt3, hits give low values 0.672 | locus YER110C, hits give low values 0.894 | locus YER155C, strain BEM2 (second series), hits give low values 0.615 | locus YGL086W, strain mad1, hits give low values 0.928 | locus YGL240W, strain doc1, hits give low values 0.829 | locus YHR094C, strain hxt1, hits give low values 0.917 | locus YHR200W, strain rpn10, hits give low values 0.883 | locus YJL168C, strain set2, hits give low values 0.929
inactive: locus YAL013W, strain DEP1, hits give low values 0.948 | locus YAL021C, strain ccr4, hits give low values 0.981 | locus YAL026C, strain drs2, hits give low values 0.985 | locus YAL030W, strain snc1, hits give low values 0.974 | locus YBL061C, strain skt5, hits give low values 0.97 | locus YBR009C, strain hhf1, hits give low values 0.927 | locus YBR021W, strain FUR4, hits give low values 1.11 | locus YBR023C, strain chs3, hits give low values 0.94 | locus YBR171W, strain sec66, hits give low values 0.952 | locus YBR231C, strain swc5, hits give low values 0.961 | locus YBR279W, strain paf1, hits give low values 0.966 | locus YCL011C, strain gbp2, hits give low values 0.943 | locus YCL016C, strain dcc1, hits give low values 0.921 | locus YCL029C, strain bik1, hits give low values 0.961 | locus YCL069W, strain vba3, hits give low values 0.964 | locus YCR088W, strain abp1, hits give low values 0.965 | locus YDL005C, strain med2, hits give low values 0.991 | locus YDL035C, strain GPR1, hits give low values 0.93 | locus YDL040C, strain nat1, hits give low values 0.974 | locus YDL074C, strain BRE1, hits give low values 0.924 | locus YDL101C, strain DUN1, hits give low values 0.959 | locus YDR001C, strain nth1, hits give low values 0.972 | locus YDR069C, strain doa4, hits give low values 0.998 | locus YDR137W, strain rgp1, hits give low values 0.854 | locus YDR150W, strain NUM1, hits give low values 0.965 | locus YDR159W, strain sac3, hits give low values 0.992 | locus YDR162C, strain NBP2, hits give low values 0.926 | locus YDR297W, strain sur2, hits give low values 0.991 | locus YDR318W, strain mcm21, hits give low values 0.928 | locus YDR334W, strain swr1, hits give low values 0.983 | locus YDR335W, strain msn5, hits give low values 0.965 | locus YDR388W, hits give low values 0.947 | locus YDR502C, strain sam2, hits give low values 0.968 | locus YEL003W, strain gim4, hits give low values 0.973 | locus YEL037C, strain rad23, hits give low values 0.979 | locus YEL061C, strain CIN8 (second series), hits give low values 0.958 | locus YEL061C, strain CIN8, hits give low values 0.94 | locus YER015W, strain faa2, hits give low values 0.958 | locus YER016W, strain bim1, hits give low values 0.975 | locus YER111C, strain swi4, hits give low values 0.97 | locus YER155C, strain BEM2, hits give low values 0.967 | locus YER167W, strain BCK2, hits give low values 0.904 | locus YFR010W, strain ubp6, hits give low values 1 | locus YGL078C, strain dbp3, hits give low values 0.962 | locus YGL167C, strain pmr1, hits give low values 0.956 | locus YGL173C, strain kem1, hits give low values 0.971 | locus YGL227W, strain vid30, hits give low values 0.967 | locus YGL248W, strain PDE1, hits give low values 0.967 | locus YGL253W, strain hxk2, hits give low values 0.977 | locus YGR135W, strain pre9, hits give low values 0.971 | locus YGR252W, strain gcn5, hits give low values 0.916 | locus YHR013C, strain ard1, hits give low values 0.94 | locus YHR027C, strain rpn1, hits give low values 0.992 | locus YHR030C, strain SLT2, hits give low values 0.954 and 0.925 | locus YHR079C, strain IRE1 (second series), hits give low values 0.93 | locus YHR079C, strain IRE1, hits give low values 0.909 | locus YHR129C, strain ARP1, hits give low values 0.953 | locus YHR142W, strain chs7, hits give low values 0.907 | locus YIL066C, strain RNR3, hits give low values 0.919 | locus YIL073C, strain SPO22, hits give low values 0.899 | locus YIL125W, strain kgd1, hits give low values 0.934 | locus YIR030C, strain dcg1, hits give low values 0.929 | locus YJL092W, strain hpr5, hits give low values 0.973 | locus YJL095W, strain BCK1 (second series), hits give low values 0.974 | locus YJL095W, strain BCK1, hits give low values 0.95 and 0.932 | locus YJL115W, strain asf1, hits give low values 0.983 | locus YJL129C, strain trk1, hits give low values 0.926 | locus YJL134W, strain LCB3, hits give low values 0.951 | locus YJL154C, strain vps35, hits give low values 0.983 | locus YJL164C, strain tpk1, hits give low values 0.932 | locus YJL166W, strain qcr8, hits give low values 0.945 | locus YJL187C, strain SWE1 (second series), hits give low values 0.958
